The results in this text go back to PubChem BioAssay (NCATS).

A short description of test [1]: qHTS Assay for Identifying Gametocytocidal Compounds (AID 743244).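 For max response: % is set by controls: 0 for no effect and ±100 for the full control effect; actives lower the fluorescent signal which means gametocytes are killed.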 Note: potency is the fitted concentration of half-maximal effect. The conditions noted are these: P. falciparum 3D7 stage III-V gametocytes, alamarBlue, 72 h; max response: stronger effect = lower value. In outline:
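Viability read-out was resazurin reduction (alamarBlue, 24 h) measured at Ex 525/Em 598 nm. Beforehand, late-stage (III-V) 3D7 P. falciparum gametocytes at 20,000 cells/well were incubated with compound 72 h at 37C under 5% CO2.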
In general terms: qHTS replaces the single test concentration by a dilution series.

Test [2] in a line: qHTS profiling for inhibitors of Plasmodium falciparum (3D7) proliferation (AID 743322; call rule not given here;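 note: infected erythrocytes exposed to compound for 72 h before lysis; 100% = DMSO vehicle wells and 0% = 0.29 µM artemisinin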). The conditions noted are these: P. falciparum 3D7 proliferation; at 28.7 µM (top of the series) unless noted. In outline: (§1)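 Parasite DNA was quantified by SYBR Green I fluorescence (ex 485, em 535 nm) after overnight lysis in saponin/Triton buffer at room temperature. Cultures at 0.3% parasitemia and 2.5% hematocrit were first exposed to compound for 72 h at 37 C; signals were normalised to artemisinin (0.29 uM) and vehicle wells.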

Test [3] can be described thus: qHTS profiling for inhibitors of Plasmodium falciparum (DD2) proliferation (AID 743323; call rule not given here). To be noted: lower = more inhibition; at 28.7 µM (top of the series) unless noted. In outline: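 Parasite DNA quantified by SYBR Green fluorescence (ex 485, em 535 nm) after saponin/Triton lysis and overnight dark incubation. Cultures: 0.3% parasitemia, 2.5% hematocrit, 72 h, 37 C; data scaled between DMSO and 0.29 uM artemisinin.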

The nature of test [4]: qHTS profiling for inhibitors of Plasmodium falciparum (HB3) proliferation (AID 743324).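 Note: 100% = DMSO vehicle wells and 0% = artemisinin-treated control wells.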 To be noted: Plasmodium falciparum HB3 blood-stage proliferation; at 28.7 µM (top of the series) unless noted. In outline: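 SYBR Green fluorescence (485 ex/535 em) of lysed cultures, incubated overnight at room temperature in the dark, quantifies parasite DNA. Infected erythrocytes at 0.3% parasitemia and 2.5% hematocrit were exposed 72 h; values normalized to DMSO and 0.29 uM artemisinin controls.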

The nature of test [5]: Identifying Small Molecule Inhibitors of Pancreatic Cancer Stem Cells (SN12C, Adherent) (AID 1259358).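 Note: cell survival measured after 48 h of compound exposure.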 Note: potency is the fitted concentration of half-maximal effect. In outline:
(§2)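 Viability is scored by CellTiter-Glo luminescence 48 h after dosing, expressed as percent activity against vehicle and no-cell references. Spheroid formats rely on cells cultured 14 days in stem cell media beforehand.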

Test [6] can be described thus: Identifying Small Molecule Inhibitors of Pancreatic Cancer Stem Cells (A278, Adherent) (AID 1259361).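 Note: viability read after 48 h compound exposure; nearly all actives have a fitted effect of over 35% in size.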 In outline:
as §2

Test [7] can be described thus: Identifying Small Molecule Inhibitors of Pancreatic Cancer Stem Cells (Panc1, Adherent) (AID 1259362). Note: potency is the fitted concentration of half-maximal effect. The conditions noted are these: Potency: viability. In outline: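 Adherent (2D) versus sphere (3D) formats; spheres generated 14 d in SCM beforehand. Compound transferred by pin tool after 4 h, 48 h incubation, CellTiter-Glo endpoint.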
The nature of test [8]: Identifying Small Molecule Inhibitors of Pancreatic Cancer Stem Cells (Panc1, Spheroid) (AID 1259359).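 Note: compound exposure lasted 48 h before reading.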 Note: potency is the fitted concentration of half-maximal effect. In outline:
as §2

The nature of test [9]: P-glycoprotein substrates identified in KB-3-1 adenocarcinoma cell line, qHTS therapeutic library screen (AID 1346986). Note: nearly all actives have a fitted effect of over 60% in size. In outline:
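Using luminescence to quantify ATP, parental and P-gp-overexpressing KB cells were compared after 72 h compound titration. KB-8-5-11 was also run with the P-gp inhibitor tariquidar.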

Test [10] in a line: Identifying Small Molecule Inhibitors of Pancreatic Cancer Stem Cells (A2780, Spheroid) (AID 1259357).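 Note: spheroids pre-formed over 14 days in stem cell medium on hydrogel; potency is the fitted concentration of half-maximal effect; compound exposure lasted 48 h before the ATP luminescence read.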 The conditions noted are these: Potency: A2780 spheroid viability. In outline: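 Spheroids grown 14 days in stem cell media on hydrogel-coated nonadherent plates; 2D lines seeded directly. Compounds added after 4 h attachment, 48 h at 37C, 5% CO2; CellTiter-Glo luminescence normalized to DMSO (no inhibition) and no-cell wells (full inhibition).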

Test [11] in a line: qHTS profiling of the MIPE4 collection as inhibitors of Plasmodium falciparum (3D7) proliferation (AID 743344; call rule not given here;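 note: scaled between DMSO vehicle wells and 0.29 µM artemisinin as full inhibition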). The conditions noted are these: P. falciparum 3D7 in erythrocytes, SYBR Green DNA fluorescence, 72 h; at 28.5 µM (top of the series) unless noted. In outline: as §1
Test [12] can be described thus: qHTS profiling of the MIPE4 collection as inhibitors of Plasmodium falciparum (DD2) proliferation (AID 743345; call rule not given here). To be noted: P. falciparum Dd2 in erythrocytes, SYBR Green DNA, 72 h; at 28.5 µM (top of the series) unless noted. In outline:
as §1

Test [13] can be described thus: qHTS profiling of the MIPE4 collection as inhibitors of Plasmodium falciparum (DD2) proliferation (Rep 2) (AID 743346; call rule not given here). The conditions noted are these: P. falciparum Dd2 in erythrocytes, SYBR Green DNA, 72 h; at 28.5 µM (top of the series) unless noted. In outline: as §1
The nature of test [14]: qHTS profiling of the MIPE4 collection as inhibitors of Plasmodium falciparum (HB3) proliferation (AID 743347; call rule not given here;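 note: plate controls were DMSO vehicle wells for no effect and artemisinin wells for full effect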). To be noted: P. falciparum HB3 in erythrocytes, SYBR Green DNA, 72 h; at 28.5 µM (top of the series) unless noted. In outline: as §1
Test [15] can be described thus: qHTS assay to identify small molecule inhibitors of chordoma cells - UCH-2 (AID 1259356). Note: % is set by controls: 0 for no effect and ±100 for the full control effect.

The structures appear in SMILES notation. Records with an inconclusive call do not appear. The source made the active and inactive calls. Unless noted, calls come from the whole dose curve; as a rule, active = well fitted curve in the direction sought with a large enough effect; inconclusive = small, poorly fitted or top-dose-only effect, or another doubt; inactive = no such curve, though single readings can be large; an effect the other way counts as inactive or inconclusive.

On to `CCOc1cc2ncc(C#N)c(Nc3ccc(OCc4ccccn4)c(Cl)c3)c2cc1NC(=O)/C=C/CN(C)C`, for which the Potency in test [1] was 23500 nM (active); in test [5], 418 nM (active); in test [7], 2640 nM (active). Also, the remaining parasite growth % (stronger effect = lower value) in test [2] was -0.375%. Further, the activity, percent of control in [3] came out at 5.17%. Further, the remaining proliferation (% of control), lower = more inhibition in [4] was -0.513%. Moreover, the IC50 (viability decrease) in test [6] is 1180 nM (active).
On to `O=C(O)CC/C=C\CC[C@H]1[C@@H](N2CCCCC2)[C@@H](O)C[C@@H]1OCc1ccc(-c2ccccc2)cc1`, for which, in [1], the max response is 3.93% (inactive). Also, in test [2], the remaining parasite growth % (stronger effect = lower value) stood at 58.6%. Also, in [3], the activity, percent of control is 86.9%. In addition, the remaining proliferation (% of control), lower = more inhibition in test [4] was 76.1%. The Potency entry in [5] and in [8] was “inactive” throughout. In addition, the IC50 (viability decrease) entry in test [6] is “inactive”.
Take `COC(=O)C1=CO[C@@H](O[C@@H]2O[C@H](CO)[C@@H](O)[C@H](O)[C@H]2O)[C@@H]2[C@@H](C)[C@@H](O)C[C@H]12`: in test [9], the Potency entry was “inactive”.
Still for that read-out and setting: as for `C/C=C1/[C@H](O[C@@H]2O[C@H](CO)[C@@H](O)[C@H](O)[C@H]2O)OC=C(C(=O)OC)[C@H]1CC(=O)O[C@@H]1O[C@H](CO)[C@@H](O)[C@H](O)[C@H]1O`, the entry is “inactive”.
In the case of `NC(=O)Nc1cc(-c2ccc(CN3CCOCC3)c(F)c2)sc1C(=O)N[C@H]1CCCNC1`, the Potency was 18700 nM (active) in [1]; 20900 nM (active) in test [10]; 833 nM (active) in [5]; 9350 nM (active) in test [8]; 833 nM (active) in [7]. For the same compound, the remaining parasite growth % (stronger effect = lower value) in test [2] came out at 3.88%. Besides, in test [3], the activity, percent of control was 1.39%. Also, in test [4], the remaining proliferation (% of control), lower = more inhibition came out at 2.42%. Also, the IC50 (viability decrease) in test [6] is 526 nM (active).
For `C=CC(C)(C)O[C@@H]1O[C@H](CO[C@@H]2OC[C@](O)(CO)[C@H]2O)[C@@H](O)[C@H](O)[C@H]1O`, in test [9], the Potency entry was “inactive”.
On the same count and under the same terms, as for `CC(=O)OC(CSC1CCC(=O)OC(C)CCC(=O)C1)C(=O)O` (configuration not stated), the entry is “inactive”.
In the case of `CCCC(=O)O[C@]1(C(=O)CCl)[C@H](C)C[C@@H]2[C@H]3CCC4=CC(=O)C=C[C@]4(C)[C@@]3(F)C(=O)C[C@@]21C`, in test [2], the remaining parasite growth % (stronger effect = lower value) amounted to 0.271%. Also, in test [3], the activity, percent of control is 1.4%. For the same compound, the remaining proliferation (% of control), lower = more inhibition in test [4] was found to be 1.97%. The same compound registered a parasite growth, % of DMSO control in [11] of 7.36%. Moreover, in test [12], the parasite growth remaining, % of DMSO control (lower = more inhibition) stood at 7.93%. Besides, in [13], the parasite growth, % of control (lower = inhibition) was determined as 32.4%. Also, the growth, % of control in test [14] worked out at 7.79%. Besides, the Potency result in [15] is “inactive”.
For `Cc1nnc(C(C)C)n1C1CC2CCC(C1)N2CC[C@H](NC(=O)C1CCC(F)(F)CC1)c1ccccc1` (some centres not stated), the max response in test [1] is 3.23% (inactive). The remaining parasite growth % (stronger effect = lower value) in test [2] is 111%. Further, in test [3], the activity, percent of control was found to be 102%. Further, the remaining proliferation (% of control), lower = more inhibition in test [4] came out at 96.7%. Moreover, in test [5], the Potency result is “inactive”.
With `CCC1(O)CC2CN(CCc3c([nH]c4ccccc34)[C@@](C(=O)OC)(c3cc4c(cc3OC)N(C=O)[C@H]3[C@](O)(C(=O)OC)[C@H](OC(C)=O)[C@]5(CC)C=CCN6CC[C@]43[C@@H]65)C2)C1` (some centres not stated), the max response in test [1] was -18.4% (inactive). For the same compound, in test [2], the remaining parasite growth % (stronger effect = lower value) came out at 8.01%. Also, the activity, percent of control in test [3] amounted to 13.7%. Moreover, the remaining proliferation (% of control), lower = more inhibition in [4] stood at 8.78%. Further, the Potency was 1180 nM (active) in test [5] and 2.6 nM (active) in [7]. The IC50 (viability decrease) in [6] was 418 nM (active).
